The values that follow come from PubChem BioAssay AID720706 (Broad Institute, 2013).

Among all 350,000 compounds or so, about 5,500 (1.6%) were called active.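 Rule for the calls: active = significant combined selectivity score with lowered wild-type GFP, culture density cut under 30%, mutant RFP and density less affected; inactive = any of these conditions unmet.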 What follows is part of a selection rich in actives, with near analogues and random picks from the rest.

The nature of this assay: GFP drop in mixed WT/humanized-ribosome E. coli culture – GFP/RFP fluorescence, OD600, single point, bacterial rRNA inhibitor project, primary screen (AID 720706). Particulars: E. coli WT GFP vs humanized-ribosome RFP mutants, 24 h; GFP signal change (wild-type ribosome): stronger effect = lower value, DMSO median 0, no signal -100; OD600 change: measured here: OD600 growth, DMSO median 0, no signal -100; RFP signal change: measured here: RFP humanized mutant strains, DMSO median 0, no signal -100, concentration not given here.
Consider `COCC(=O)N1CCC2(CC1)CN(Cc1ccccc1Cl)[C@H](CO)c1c2c2ccc(OC)cc2n1C`, for which the GFP signal change (wild-type ribosome) is 5.11% (inactive), the OD600 change came out at -2.87% and the RFP signal change came out at 0.0355%.
On the same counts, the results for `Cc1ccccc1-c1ccc([C@H]2[C@@H](CO)N3C(=O)CN(C(=O)c4cccnc4)C[C@@H]23)cc1` are 3.51% (inactive), 8.18% and -0.0435%.
In the case of `COc1cccc(OC)c1C(=O)NC(=S)NCc1ccco1`, the GFP signal change (wild-type ribosome) is 10.3% (inactive), the OD600 change is 5.07% and the RFP signal change is -0.715%.
On the same counts, the results for `O=C(COC(=O)Cc1ccc(Br)cc1)Nc1c(F)c(F)c(F)c(F)c1F` are -24.2% (active), -11.5% and 3.44%.
As to `Cc1ccccc1S(=O)(=O)NC(=O)C1(C)CCN1C(=O)C1(c2ccc(Cl)cc2)CC1` (stereo unspecified), the GFP signal change (wild-type ribosome) is -15.3% (active), the OD600 change was 13% and the RFP signal change amounted to 7.67%.
The corresponding values for `CC(=O)Nc1ccc(OC(=O)COc2ccc(Br)cc2)cc1` are 18.1% (inactive), 16.8% and 1.93%.
On the same counts, the results for `CC1CCN(C(=S)NC(=O)c2ccccc2Br)CC1` are 6.21% (inactive), 4.62% and -0.105%.
The corresponding values for `CS(=O)(=O)N(CC(=O)N1CCc2ccccc2C1)c1ccc(Br)cc1` are -22.4% (active), -11% and 0.676%.
Turning to `CCOC(=O)C1(CCOc2ccccc2)CCN(Cc2ccc(C#CCCO)cc2)CC1`, the GFP signal change (wild-type ribosome) was 2.81% (inactive), the OD600 change was -4.44% and the RFP signal change came out at -0.935%.
The corresponding values for `C[C@H]1CN([C@@H](C)CO)S(=O)(=O)c2ccc(-c3cncnc3)cc2O[C@H]1CN(C)Cc1ccncc1` are 0.29% (inactive), 1.07% and 0.44%.
`CC1CCN(c2c(NCc3ccc(C(=O)NCc4ccccc4)cc3)c(=O)c2=O)CC1`: the GFP signal change (wild-type ribosome) is -2.23% (inactive), the OD600 change is 0.92% and the RFP signal change is 2.65%.
The corresponding values for `COc1cc(Cl)ccc1OCc1cc(C(=O)N(C)CCc2c(C)n[nH]c2C)no1` are -23.6% (active), -18.4% and 4.51%.
The corresponding values for `O=C(CCc1ccc(O)cc1)NN=Cc1cc(Br)ccc1O` are -37.7% (inactive), -33.3% and -8.11%.
On the same counts, the results for `Cc1cc2ccccn2c1C(=O)c1cccc(F)c1` are -7.7% (inactive), -19.4% and -0.345%.
With `O=C(c1cccc(F)c1)N1CC(=O)N2[C@H](C1)[C@@H](c1ccc(C#Cc3ccc(F)cc3)cc1)[C@@H]2CO`, the GFP signal change (wild-type ribosome) is 1.74% (inactive), the OD600 change is -7.67% and the RFP signal change was 4.35%.
The corresponding values for `COc1cc(Cl)c(S(=O)(=O)N2CCN(Cc3ccc4c(c3)OCO4)CC2)cc1Cl` are -5.43% (inactive), -7.87% and -2.97%.
The corresponding values for `COc1ccccc1NS(=O)(=O)c1ccc(C(=O)N2CCN(c3ccccc3O)CC2)cc1` are -1.32% (inactive), -2.56% and -0.007%.
On to `CC(CC(=O)N1CCN(S(=O)(=O)c2ccccc2)CC1)n1cncn1` (stereo unspecified), for which the GFP signal change (wild-type ribosome) is 5.03% (inactive), the OD600 change is 0.845% and the RFP signal change turned out to be -1.68%.
The corresponding values for `CC1(C(=O)Nc2ccc3c(c2)OCCO3)CSCC(=O)N1CCOc1ccccc1` (stereo unspecified) are -19.5% (active), -13.7% and 6.62%.
For `O=C(CSc1nn(-c2ccc(F)cc2)c(=S)s1)NC1CCS(=O)(=O)C1` (stereo unspecified), the GFP signal change (wild-type ribosome) was 9.16% (inactive), the OD600 change was found to be 9.88% and the RFP signal change was 20.6%.
The corresponding values for `CCCCCn1nnnc1C1c2ccccc2C(=O)N1Cc1ccco1` (stereo unspecified) are -4.73% (inactive), -2.58% and -0.015%.
On to `CC(CN1CCOCC1)OC(=O)c1ccc(C(C)(C)C)cc1` (stereo unspecified), for which the GFP signal change (wild-type ribosome) is -5.42% (inactive), the OD600 change stood at -0.13% and the RFP signal change turned out to be 2.33%.
Regarding `CCNC(=O)[C@H]1[C@H](CO)[C@H]2Cn3c(cccc3=O)[C@H]2N1C(=O)C1CCCC1`, the GFP signal change (wild-type ribosome) was 4.25% (inactive), the OD600 change was -2.66% and the RFP signal change turned out to be -1.17%.
The corresponding values for `CCC(=O)N1CC2(CN(Cc3cccnc3)C2)c2c(n(C)c3cc(OC)ccc23)[C@@H]1CO` are 1.02% (inactive), -2.19% and -2.12%.
On the same counts, the results for `CC(C)NC(=O)N1[C@H](C(=O)N2CCc3ccccc3C2)[C@@H](CO)[C@@H]2Cn3c(cccc3=O)[C@@H]21` are -0.919% (inactive), -4.45% and -2.12%.
The corresponding values for `Cc1noc(C)c1NC(=O)N(C)C[C@@H]1Oc2ccc(NC(=O)Nc3ccc(F)cc3)cc2C(=O)N([C@H](C)CO)C[C@@H]1C` are 1.48% (inactive), 1.88% and -0.103%.
As to `O=C(NCCc1c[nH]c2ccccc12)c1cccc(Br)c1`, the GFP signal change (wild-type ribosome) was -23% (active), the OD600 change was -17% and the RFP signal change was 3.38%.
Turning to `COc1ccc(NS(=O)(=O)c2cccc(C(=O)NCCc3ccc(S(N)(=O)=O)cc3)c2)cc1`, the GFP signal change (wild-type ribosome) was -0.729% (inactive), the OD600 change worked out at -4.13% and the RFP signal change stood at 2.24%.
The corresponding values for `CCOc1ccc(/C(O)=C2\C(=O)C(=O)N(c3ccc(OC)cc3)C2c2ccccc2[N+](=O)[O-])cc1` (stereo unspecified) are -20.6% (active), 6.17% and 5.06%.
On the same counts, the results for `CNC[C@H]1OCCCC[C@H](C)Oc2ccc(NS(=O)(=O)c3ccc(Cl)cc3)cc2C(=O)N([C@@H](C)CO)C[C@@H]1C` are 3.9% (inactive), 3.87% and 0.215%.
The corresponding values for `COC(=O)C[C@@H]1CC[C@H]2[C@@H](COC[C@H](O)CN2C(=O)Nc2ccccc2OC)O1` are -0.973% (inactive), 5.6% and 2.71%.
For `COc1ccccc1S(=O)(=O)N[C@@H]1CC[C@H](CCn2cc(C3CCCC3)nn2)O[C@H]1CO`, the GFP signal change (wild-type ribosome) is 1.1% (inactive), the OD600 change came out at 3.92% and the RFP signal change was -3.27%.
